From the supplement of paper PMC11732987, “Enantioselective OTUD7B fragment discovery through chemoproteomics screening and high-throughput optimisation” (Communications Chemistry, 2025)

Experiments:
Experiment in all cases: log2 ratio of Biotin-Ahx-Ub-VS probe labelling (fragment/DMSO); higher = less target engagement (more negative = stronger competition), active = hit call of the paper (q ≤ 0.05, log2 ratio ≤ -1)
Conditions in all cases: compound concentration: 200 uM; treatment time: 3 h
USP19 = target: T1, USP19 (UniProt O94966)
T1 sequence (whole entry): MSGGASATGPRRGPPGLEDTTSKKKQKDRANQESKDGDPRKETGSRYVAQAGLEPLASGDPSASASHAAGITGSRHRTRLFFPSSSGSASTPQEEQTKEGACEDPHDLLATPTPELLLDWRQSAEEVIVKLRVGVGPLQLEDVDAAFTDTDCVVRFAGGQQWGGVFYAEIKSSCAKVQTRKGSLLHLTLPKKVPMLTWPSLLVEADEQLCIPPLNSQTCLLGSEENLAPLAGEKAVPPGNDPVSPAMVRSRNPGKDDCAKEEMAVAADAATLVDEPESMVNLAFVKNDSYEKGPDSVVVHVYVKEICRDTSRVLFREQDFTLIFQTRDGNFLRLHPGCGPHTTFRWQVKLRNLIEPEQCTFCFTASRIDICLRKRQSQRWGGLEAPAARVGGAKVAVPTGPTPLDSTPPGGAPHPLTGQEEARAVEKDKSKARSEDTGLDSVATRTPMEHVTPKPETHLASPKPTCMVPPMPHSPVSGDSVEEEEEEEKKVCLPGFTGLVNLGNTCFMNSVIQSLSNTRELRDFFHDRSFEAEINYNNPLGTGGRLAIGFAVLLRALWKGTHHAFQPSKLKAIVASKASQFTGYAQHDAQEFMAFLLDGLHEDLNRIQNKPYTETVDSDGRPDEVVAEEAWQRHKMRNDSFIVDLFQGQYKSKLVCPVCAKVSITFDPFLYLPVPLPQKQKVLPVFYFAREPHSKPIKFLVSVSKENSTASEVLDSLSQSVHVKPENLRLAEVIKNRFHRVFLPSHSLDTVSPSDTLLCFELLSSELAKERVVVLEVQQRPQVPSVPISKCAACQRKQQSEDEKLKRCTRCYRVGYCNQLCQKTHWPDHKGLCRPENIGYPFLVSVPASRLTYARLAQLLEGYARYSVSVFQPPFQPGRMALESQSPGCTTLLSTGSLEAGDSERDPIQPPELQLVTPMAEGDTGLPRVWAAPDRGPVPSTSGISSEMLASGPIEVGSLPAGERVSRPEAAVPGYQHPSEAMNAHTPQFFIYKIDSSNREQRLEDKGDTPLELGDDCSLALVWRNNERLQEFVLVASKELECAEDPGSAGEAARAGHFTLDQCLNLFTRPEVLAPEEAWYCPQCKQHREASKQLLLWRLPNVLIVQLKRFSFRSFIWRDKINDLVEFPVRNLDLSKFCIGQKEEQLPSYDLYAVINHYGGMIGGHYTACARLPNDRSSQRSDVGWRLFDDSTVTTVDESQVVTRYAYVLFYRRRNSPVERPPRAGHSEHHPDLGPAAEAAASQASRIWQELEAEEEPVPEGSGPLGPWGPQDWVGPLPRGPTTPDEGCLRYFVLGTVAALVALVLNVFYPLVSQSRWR
How it was run: (§1)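 Labelling with Biotin-Ahx-Ub-VS (0.5 µM final, 1 h) followed a 3 h triplicate treatment of HEK293T lysate (495 µg per sample, Tris/CHAPS/IGEPAL buffer with protease inhibitors) with fragment at 200 µM or vehicle. Labelled DUBs were NeutrAvidin-enriched, digested with LysC and trypsin, and run by diaPASEF LC-MS/MS. The values, average log2 fragment/vehicle ratios by unpaired t-test, come from global-median-normalised Spectronaut label-free quantities. Proteins with ≥2 unique peptides were used.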

USP22 = target: T2, USP22 (UniProt Q9UPT9)
T2 sequence (whole entry): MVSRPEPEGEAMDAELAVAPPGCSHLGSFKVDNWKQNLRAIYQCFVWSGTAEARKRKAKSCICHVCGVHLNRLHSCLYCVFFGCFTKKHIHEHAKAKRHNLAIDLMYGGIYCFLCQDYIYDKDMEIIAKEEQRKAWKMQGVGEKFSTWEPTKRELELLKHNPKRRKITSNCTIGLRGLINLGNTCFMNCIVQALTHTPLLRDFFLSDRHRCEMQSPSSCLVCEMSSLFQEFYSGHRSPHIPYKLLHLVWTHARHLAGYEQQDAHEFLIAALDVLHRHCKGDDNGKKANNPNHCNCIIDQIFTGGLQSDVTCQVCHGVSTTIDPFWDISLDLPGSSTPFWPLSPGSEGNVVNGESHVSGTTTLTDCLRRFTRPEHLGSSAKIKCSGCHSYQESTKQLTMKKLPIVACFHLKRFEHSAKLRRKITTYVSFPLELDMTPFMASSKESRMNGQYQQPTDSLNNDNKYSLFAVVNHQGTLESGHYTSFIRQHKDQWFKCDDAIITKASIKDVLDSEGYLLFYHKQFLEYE
How it was run: as §1

USP24 = USP24 (UniProt Q9UPU5)
How it was run: as §1

USP25 = target: T3, USP25 (UniProt Q9UHP3)
T3 sequence (whole entry): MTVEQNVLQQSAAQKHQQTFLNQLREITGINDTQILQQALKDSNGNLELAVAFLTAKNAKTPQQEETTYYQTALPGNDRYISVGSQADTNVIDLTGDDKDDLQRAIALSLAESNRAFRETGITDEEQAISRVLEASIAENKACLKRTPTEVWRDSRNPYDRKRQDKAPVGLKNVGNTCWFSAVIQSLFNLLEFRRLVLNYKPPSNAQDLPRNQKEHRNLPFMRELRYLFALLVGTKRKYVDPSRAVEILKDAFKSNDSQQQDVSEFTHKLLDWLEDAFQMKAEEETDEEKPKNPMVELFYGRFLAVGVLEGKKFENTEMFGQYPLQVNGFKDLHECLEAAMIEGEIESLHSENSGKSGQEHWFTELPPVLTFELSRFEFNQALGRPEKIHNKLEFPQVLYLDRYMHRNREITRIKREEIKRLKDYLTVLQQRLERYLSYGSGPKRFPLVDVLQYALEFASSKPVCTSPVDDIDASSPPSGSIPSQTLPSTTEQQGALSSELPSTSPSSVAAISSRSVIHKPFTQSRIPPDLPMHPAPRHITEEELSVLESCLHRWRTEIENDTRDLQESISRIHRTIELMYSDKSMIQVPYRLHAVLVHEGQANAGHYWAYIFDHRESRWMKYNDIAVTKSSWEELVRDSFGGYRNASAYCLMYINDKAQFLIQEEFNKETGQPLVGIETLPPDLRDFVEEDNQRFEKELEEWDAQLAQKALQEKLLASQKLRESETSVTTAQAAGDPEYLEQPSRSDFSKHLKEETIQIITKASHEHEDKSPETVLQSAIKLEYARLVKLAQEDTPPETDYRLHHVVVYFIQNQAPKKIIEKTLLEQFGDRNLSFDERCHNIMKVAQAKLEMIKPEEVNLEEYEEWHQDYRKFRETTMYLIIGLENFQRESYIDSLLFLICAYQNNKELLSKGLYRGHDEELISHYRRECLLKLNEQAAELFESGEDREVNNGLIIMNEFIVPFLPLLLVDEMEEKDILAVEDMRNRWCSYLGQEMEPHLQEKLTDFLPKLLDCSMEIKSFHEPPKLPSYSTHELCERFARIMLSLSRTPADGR
How it was run: as §1

USP28 = target: T4, USP28 (UniProt Q96RU2)
T4 sequence (whole entry): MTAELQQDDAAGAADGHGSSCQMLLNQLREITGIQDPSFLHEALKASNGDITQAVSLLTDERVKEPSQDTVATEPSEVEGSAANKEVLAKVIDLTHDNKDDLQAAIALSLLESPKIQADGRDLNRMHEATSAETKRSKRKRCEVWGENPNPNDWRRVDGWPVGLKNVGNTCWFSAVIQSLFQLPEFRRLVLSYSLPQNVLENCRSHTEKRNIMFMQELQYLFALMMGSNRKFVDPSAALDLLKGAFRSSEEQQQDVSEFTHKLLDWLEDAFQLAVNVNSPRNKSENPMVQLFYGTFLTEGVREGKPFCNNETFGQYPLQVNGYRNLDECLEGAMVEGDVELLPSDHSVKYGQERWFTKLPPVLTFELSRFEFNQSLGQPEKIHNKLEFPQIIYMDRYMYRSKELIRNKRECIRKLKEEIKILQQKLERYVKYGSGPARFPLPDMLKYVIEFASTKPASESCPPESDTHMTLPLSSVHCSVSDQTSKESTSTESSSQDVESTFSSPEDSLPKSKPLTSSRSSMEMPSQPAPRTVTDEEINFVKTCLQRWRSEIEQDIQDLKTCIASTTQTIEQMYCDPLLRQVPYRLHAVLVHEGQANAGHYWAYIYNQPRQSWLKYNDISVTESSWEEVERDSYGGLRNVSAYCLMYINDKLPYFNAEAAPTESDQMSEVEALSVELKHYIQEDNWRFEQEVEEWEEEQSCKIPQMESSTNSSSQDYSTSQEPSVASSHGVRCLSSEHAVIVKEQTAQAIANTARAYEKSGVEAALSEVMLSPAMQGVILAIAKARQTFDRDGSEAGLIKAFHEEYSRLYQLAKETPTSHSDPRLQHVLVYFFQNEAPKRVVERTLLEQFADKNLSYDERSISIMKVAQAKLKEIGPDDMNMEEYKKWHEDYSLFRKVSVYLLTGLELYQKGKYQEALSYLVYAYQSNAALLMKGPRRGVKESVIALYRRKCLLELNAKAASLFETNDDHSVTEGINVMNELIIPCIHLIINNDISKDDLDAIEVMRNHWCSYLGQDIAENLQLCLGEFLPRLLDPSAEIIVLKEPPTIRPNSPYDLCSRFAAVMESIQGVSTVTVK
How it was run: as §1

Measured: log2 ratio of Biotin-Ahx-Ub-VS probe labelling

Chain of USP24 (Q9UPU5 whole entry): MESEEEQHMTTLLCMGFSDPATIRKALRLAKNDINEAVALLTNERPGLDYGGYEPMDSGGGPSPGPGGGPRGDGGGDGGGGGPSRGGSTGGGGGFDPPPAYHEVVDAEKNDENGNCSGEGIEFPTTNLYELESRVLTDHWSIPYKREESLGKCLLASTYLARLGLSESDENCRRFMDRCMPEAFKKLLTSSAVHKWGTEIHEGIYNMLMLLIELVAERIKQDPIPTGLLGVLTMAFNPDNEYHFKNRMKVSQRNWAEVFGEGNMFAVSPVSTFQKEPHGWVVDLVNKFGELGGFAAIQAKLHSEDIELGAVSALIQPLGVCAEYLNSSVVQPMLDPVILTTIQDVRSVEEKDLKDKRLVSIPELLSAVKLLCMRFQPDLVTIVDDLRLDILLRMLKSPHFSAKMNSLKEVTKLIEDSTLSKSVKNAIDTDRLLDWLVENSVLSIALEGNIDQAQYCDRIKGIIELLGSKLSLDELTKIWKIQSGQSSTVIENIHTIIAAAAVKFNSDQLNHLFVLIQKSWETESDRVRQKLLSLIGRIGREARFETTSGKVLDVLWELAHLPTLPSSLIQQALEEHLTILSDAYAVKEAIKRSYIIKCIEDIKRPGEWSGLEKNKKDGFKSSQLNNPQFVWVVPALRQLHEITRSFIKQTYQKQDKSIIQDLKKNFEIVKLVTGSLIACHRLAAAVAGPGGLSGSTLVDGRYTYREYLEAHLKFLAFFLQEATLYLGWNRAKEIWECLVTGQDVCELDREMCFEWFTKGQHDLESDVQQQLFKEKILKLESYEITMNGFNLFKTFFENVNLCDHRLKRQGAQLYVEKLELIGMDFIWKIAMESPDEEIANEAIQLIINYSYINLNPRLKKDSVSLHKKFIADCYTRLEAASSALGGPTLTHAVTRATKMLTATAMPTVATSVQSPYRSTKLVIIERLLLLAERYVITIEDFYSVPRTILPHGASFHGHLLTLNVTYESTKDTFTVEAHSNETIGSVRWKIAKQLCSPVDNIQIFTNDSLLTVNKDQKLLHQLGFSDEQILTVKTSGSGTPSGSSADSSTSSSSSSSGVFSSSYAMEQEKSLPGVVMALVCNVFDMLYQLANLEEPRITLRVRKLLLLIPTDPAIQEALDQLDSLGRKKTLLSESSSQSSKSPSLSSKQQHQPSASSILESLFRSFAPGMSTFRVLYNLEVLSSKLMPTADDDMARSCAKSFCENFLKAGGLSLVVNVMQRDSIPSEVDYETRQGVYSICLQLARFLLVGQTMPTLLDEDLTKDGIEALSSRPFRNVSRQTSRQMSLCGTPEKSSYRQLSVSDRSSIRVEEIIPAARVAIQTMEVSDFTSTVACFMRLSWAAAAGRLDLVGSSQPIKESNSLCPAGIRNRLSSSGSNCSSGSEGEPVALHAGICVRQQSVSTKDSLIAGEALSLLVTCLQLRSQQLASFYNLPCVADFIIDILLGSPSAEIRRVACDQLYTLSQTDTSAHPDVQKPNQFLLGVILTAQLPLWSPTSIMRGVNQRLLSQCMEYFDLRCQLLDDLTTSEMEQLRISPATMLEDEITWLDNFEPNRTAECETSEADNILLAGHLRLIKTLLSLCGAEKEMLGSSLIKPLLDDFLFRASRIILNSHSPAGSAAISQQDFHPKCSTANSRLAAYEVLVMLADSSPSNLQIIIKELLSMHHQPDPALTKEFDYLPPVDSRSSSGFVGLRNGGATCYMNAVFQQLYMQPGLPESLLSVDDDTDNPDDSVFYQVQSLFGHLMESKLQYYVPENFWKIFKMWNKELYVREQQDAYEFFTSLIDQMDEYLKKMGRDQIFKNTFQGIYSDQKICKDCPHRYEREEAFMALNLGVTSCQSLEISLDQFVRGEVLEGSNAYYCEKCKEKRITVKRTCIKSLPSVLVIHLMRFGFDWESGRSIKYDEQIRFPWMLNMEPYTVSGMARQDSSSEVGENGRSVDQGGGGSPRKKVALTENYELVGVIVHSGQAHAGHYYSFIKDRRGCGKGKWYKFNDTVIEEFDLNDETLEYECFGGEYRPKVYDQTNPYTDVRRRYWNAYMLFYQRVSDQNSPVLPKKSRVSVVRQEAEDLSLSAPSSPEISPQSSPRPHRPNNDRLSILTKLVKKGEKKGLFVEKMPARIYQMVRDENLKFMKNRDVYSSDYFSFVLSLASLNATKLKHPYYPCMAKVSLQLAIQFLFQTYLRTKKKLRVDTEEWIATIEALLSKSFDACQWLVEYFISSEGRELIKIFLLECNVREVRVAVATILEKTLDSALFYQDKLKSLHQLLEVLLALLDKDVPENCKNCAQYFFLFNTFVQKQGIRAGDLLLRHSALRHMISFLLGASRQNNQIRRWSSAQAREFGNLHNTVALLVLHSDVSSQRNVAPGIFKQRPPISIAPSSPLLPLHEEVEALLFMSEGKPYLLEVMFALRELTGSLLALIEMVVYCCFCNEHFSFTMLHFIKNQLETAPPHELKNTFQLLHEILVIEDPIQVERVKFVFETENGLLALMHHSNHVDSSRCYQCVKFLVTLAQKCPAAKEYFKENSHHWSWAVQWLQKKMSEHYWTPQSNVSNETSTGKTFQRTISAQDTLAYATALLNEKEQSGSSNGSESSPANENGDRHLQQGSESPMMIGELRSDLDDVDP

Cl.Cn1c(CNC(=O)CCl)nc2cccnc21
inactive: USP19 -0.0671 | USP22 -0.175 | USP24 -0.218 | USP25 -0.148 | USP28 -0.316
